The source of these data is PubChem BioAssay (Tox21).

Assay [1] in a line: cAMP Responsive Elements (CRE) small molecule antagonists, cell-based qHTS assay: qHTS cell viability counter screen (AID 2060913). Note: nearly all actives have a fitted effect of over 40% in size. The procedure, abridged:
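CRE-bla HEK293T cells (2,000/well, 18 h) given compound plus NKH477 0.25 uM final for 3 h at 37C; viability counter-screen by CellTiter-Glo luminescence in same wells after 30 min.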
(Quantitative high-throughput screening tests each substance at several concentrations.)

A short description of assay [2]: cAMP Responsive Elements (CRE) small molecule agonists, cell-based qHTS assay: qHTS cell viability counter screen (AID 2060914). Note: nearly all actives have a fitted effect of over 50% in size. An outline of the steps: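 Cytotoxicity counter screen multiplexed with the CRE-bla reporter assay in HEK 293T cells: 3 h compound exposure at 37 °C, followed by CellTiter-Glo luminescence measured in the same wells.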

Inconclusive results are not listed. Where a call stands in place of a potency, no number is given. The source made the active and inactive calls. Calls come from the whole dose curve; as a rule, active = well fitted cell-killing curve with a large enough effect in the repeat runs; inconclusive = weak or mixed curves, or effect the other way; inactive = flat fitted curve, though single readings scatter.

`CC(C)=CC(C)(C)C`: the Potency result in assay [1] and in assay [2] was “inactive” each time.
In the case of `NNS(=O)(=O)c1ccc(Oc2ccc(S(=O)(=O)NN)cc2)cc1`, the Potency result in assay [1] and in assay [2] was “inactive” throughout.
`CC(C)(Cc1c[nH]c2ccccc12)NCC(O)COc1ccccc1C#N` (stereo unspecified): the Potency entry in assay [1] and in assay [2] was “inactive” each time.
